# Reference: publication PMC5540273 (PLoS ONE, 2017)
# What was measured:
# Details in all cases: concentration: 1 μM, replicates: in singlicate; n = 1
# QSK = system: QSK
# RAF1 = system: RAF1
# RET = system: RET
# RIOK1 = system: RIOK1
# RIOK2 = system: RIOK2
# RIOK3 = system: RIOK3
# RIPK1 = system: RIPK1
# RIPK2 = system: RIPK2
# RIPK4 = system: RIPK4
# RIPK5 = system: RIPK5
# ROCK1 = system: ROCK1
# ROCK2 = system: ROCK2
# ROS1 = system: ROS1
# [1] = system: RPS6KA4(Kin.Dom.1-N-terminal)
# [2] = system: RPS6KA4(Kin.Dom.2-C-terminal)
# [3] = system: RPS6KA5(Kin.Dom.1-N-terminal)
# [4] = system: RPS6KA5(Kin.Dom.2-C-terminal)
# [5] = system: T1, RSK1(Kin.Dom.1-N-terminal)
# T1 construct: gene RPS6KA1
# [6] = system: T2, RSK1(Kin.Dom.2-C-terminal)
# T2 construct: gene RPS6KA1
# [7] = system: T3, RSK2(Kin.Dom.1-N-terminal)
# T3 construct: gene RPS6KA3
# 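Note: KINOMEscan kinase panel screen.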
SMILES,%Inh (QSK) [%],%Inh (RAF1) [%],%Inh (RET) [%],%Inh (RIOK1) [%],%Inh (RIOK2) [%],%Inh (RIOK3) [%],%Inh (RIPK1) [%],%Inh (RIPK2) [%],%Inh (RIPK4) [%],%Inh (RIPK5) [%],%Inh (ROCK1) [%],%Inh (ROCK2) [%],%Inh (ROS1) [%],%Inh [1] [%],%Inh [2] [%],%Inh [3] [%],%Inh [4] [%],%Inh [5] [%],%Inh [6] [%],%Inh [7] [%]
Cc1c(O)cccc1Nc1ccnc2ccc(C(F)(F)F)cc12.Cl [GW466413],3,23,24,34,2,0,3,21,0,0,10,20,3,17,0,32,0,0,2,0
Cc1cccc(-c2nc(Nc3ccc4[nH]ncc4c3)c3ccccc3n2)n1 [GW857175],4,8,13,39,8,29,0,0,44,35,29,52,17,0,33,0,5,15,50,18
Nc1ncnc2[nH]c(-c3ccccc3)nc12 [AH5015],0,42,0,0,4,0,16,6,17,8,11,14,0,15,0,5,0,15,0,15
CS(=O)(=O)c1ccc(-c2c(-c3ncn[nH]3)sc(N3CCOCC3)c2C#N)cc1,0,0,5,0,0,0,6,0,0,18,0,15,14,4,0,0,0,16,14,4
Nc1nc(-c2nccs2)c(-c2ccnc3ccccc23)s1 [GW693542],0,15,37,24,6,38,0,14,5,0,14,18,0,20,0,20,0,20,0,0
O=C(Nc1ccccc1)Nc1cccc(Oc2ccc3nccn3n2)c1,0,21,8,48,0,15,2,0,0,0,0,0,0,43,0,0,0,0,0,0
